Reference: PubChem BioAssay (Tox21)
Inconclusive results are not listed. Entries that show only a call come without a potency. Calls of active or inactive are those of the source. Calls follow the shape of the full dose curve.

Assay: p53 small molecule agonists, cell-based qHTS assay with human liver microsomes: qHTS cell viability counter screen (AID 1963579)
Conditions: p53RE-bla HCT-116 viability, ATP luminescence, 16 h, HLM; series mostly up to 66 µM; activity change, negative = cytotoxicity: at the top concentration
Method in brief: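 Seed p53RE-bla cells at 4,000 per well; incubate 5 h at 37 C; add compound, human liver microsomes and NADPH; incubate 16 h at 37 C; add CellTiter-Glo; after 30 min at room temperature, read luminescence.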
Also: nearly all actives have a fitted effect of over 45% in size.

Row | SMILES | Potency | activity change, negative = cytotoxicity
1 | CCC(C)c1ccccc1O (stereo not given) | inactive | –
2 | Cc1cccc(C)c1[N+](=O)[O-] | – | 0.0514% (inactive)
3 | CC(=O)OC/C=C(\C)CC/C=C(\C)CCC=C(C)C | inactive | –
4 | O=C1CCC(=O)O1 | – | -9.33% (inactive)
5 | CS(=O)(=O)c1ccc(Cl)cc1 | inactive | –
6 | Cc1cccnc1 | inactive | –
7 | CS(=O)(=O)O | – | 1.72% (inactive)
8 | NC(=Nc1ccccc1)Nc1ccccc1 | – | 24% [at 30.3 µM] (inactive)
9 | O=C(O)c1ccccc1C(c1ccc(O)cc1)c1ccc(O)cc1 | inactive | –
10 | CN1Cc2c(N)cccc2C(c2ccccc2)C1 (stereo not given) | inactive | –
11 | CO[C@H]1C=CO[C@@]2(C)Oc3c(C)c(O)c4c(O)c(c(/C=N/N5CCN(C)CC5)c(O)c4c3C2=O)NC(=O)/C(C)=C\C=C[C@H](C)[C@H](O)[C@@H](C)[C@@H](O)[C@@H](C)[C@H](OC(C)=O)[C@@H]1C | inactive | –
12 | C[n+]1ccn(CCO)c1 | inactive | –
13 | CCOC(=O)c1c(C)n(C)c2ccc(O)cc12 | – | -5.24% [at 30.3 µM] (inactive)
14 | CC1=CC[C@@H]2C[C@H]1C2(C)C | – | -2.33% [at 13.5 µM] (inactive)
15 | c1ccc2c(c1)-c1cccc3c1c-2cc1ccccc13 | inactive | –
16 | C=CC(=O)NCOCCCC | inactive | –
17 | O=[N+]([O-])c1ccc2nc[nH]c2c1 | inactive | –
18 | CCCCCCCO | inactive | –
19 | CCCCCCCCCCCCCCCCCCOCC(O)CO (stereo not given) | – | -14.8% [at 30.3 µM] (inactive)

Assay: p53 small molecule agonists, cell-based qHTS assay with rat liver microsomes: qHTS cell viability counter screen (AID 1963580); also: potency is read from the fitted curve at half-maximal effect
Conditions: p53RE-bla HCT-116 + rat microsomes, ATP viability, 16 h; series mostly up to 66 µM; activity change, negative = cytotoxicity: at the top concentration
Method in brief: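 Rat liver microsome (0.5 mg/mL final) and NADPH (0.5 mg/mL final) co-incubation with compounds for 16 h at 37 C on HCT-116 p53RE-bla cells; cytotoxicity taken from intracellular ATP luminescence.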

Row | SMILES | activity change, negative = cytotoxicity | Potency
20 | S=C(NC1CCCCC1)NC1CCCCC1 | -33% (inactive) | –
21 | O=c1cc(-c2ccccc2)oc2ccccc12 | -2.65% (inactive) | –
22 | CC(C)(N=C=O)c1cccc(C(C)(C)N=C=O)c1 | – | inactive
23 | Nc1cccc(N)n1 | – | inactive
24 | O=S(=O)(Oc1ccc(Cl)cc1Cl)c1ccccc1 | – | inactive
25 | C[N+](C)(C)CC(O)CCl (stereo not given) | -1.77% (inactive) | –
26 | Cn1sccc1=O | – | 18.2 µM (active)
27 | NCCNCCNCCNCCN | – | inactive
28 | COc1ccc(N)c(C)c1 | – | inactive
29 | O=C(O)c1ccc(C(=O)O)c(C(=O)O)c1 | – | inactive
30 | CCCCCCCCCCCC(=O)N(C)CC(=O)O | – | inactive
31 | CCC(C)NC(N)=O (stereo not given) | -13% (inactive) | –
32 | CC(=O)OC1CC(C)OC(C)O1 (stereo not given) | – | inactive
33 | CC(C)CC(C)O (stereo not given) | – | inactive
34 | CCCCC(CC)COC(C)=O (stereo not given) | – | inactive
35 | O=C1CCCCC1 | – | inactive
36 | CCC(C)c1ccccc1O (stereo not given) | – | inactive

Row | SMILES | activity change, negative = cytotoxicity | Potency
37 | Cc1cccc(C)c1[N+](=O)[O-] | – | inactive
38 | N#Cc1ccc(C2CCCc3cncn32)cc1 (stereo not given) | 6.46% [at 30.3 µM] (inactive) | –
39 | CC(=O)OC/C=C(\C)CC/C=C(\C)CCC=C(C)C | – | inactive
40 | CS(=O)(=O)c1ccc(Cl)cc1 | – | inactive
41 | Cc1cccnc1 | – | inactive
42 | CS(=O)(=O)O | 0.262% (inactive) | –
43 | CNCCS(=O)(=O)O | 2.14% (inactive) | –
44 | NC(=Nc1ccccc1)Nc1ccccc1 | 1.7% [at 30.3 µM] (inactive) | –
45 | O=C(O)c1ccccc1C(c1ccc(O)cc1)c1ccc(O)cc1 | – | inactive
46 | CN1Cc2c(N)cccc2C(c2ccccc2)C1 (stereo not given) | – | inactive
47 | C[n+]1ccn(CCO)c1 | – | inactive
48 | CCOC(=O)c1c(C)n(C)c2ccc(O)cc12 | 0.192% [at 30.3 µM] (inactive) | –
49 | CC1=CC[C@@H]2C[C@H]1C2(C)C | 4.85% [at 13.5 µM] (inactive) | –
50 | c1ccc2c(c1)-c1cccc3c1c-2cc1ccccc13 | – | inactive
51 | C=CC(=O)NCOCCCC | – | inactive
52 | O=[N+]([O-])c1ccc2nc[nH]c2c1 | – | inactive
53 | CCCCCCCO | 9.94% (inactive) | –

Assay: p53 small molecule agonists, cell-based qHTS assay: qHTS cell viability counter screen (AID 1963581)
Conditions: p53RE-bla HCT-116 viability, ATP luminescence, 16 h; series mostly up to 66 µM; activity change, negative = cytotoxicity: at the top concentration
Method in brief: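 Viability was counter-screened in parallel with the p53 agonist reporter by measuring intracellular ATP luminescence in the same HCT-116 p53RE-bla wells after 16 h compound treatment at 37 C.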

Row | SMILES | Potency | activity change, negative = cytotoxicity
54 | S=C(NC1CCCCC1)NC1CCCCC1 | inactive | –
55 | O=c1cc(-c2ccccc2)oc2ccccc12 | – | 14.8% (inactive)
56 | CC(C)(N=C=O)c1cccc(C(C)(C)N=C=O)c1 | – | 17.2% (inactive)
57 | Nc1cccc(N)n1 | inactive | –
58 | O=S(=O)(Oc1ccc(Cl)cc1Cl)c1ccccc1 | – | -2.99% (inactive)
59 | C[N+](C)(C)CC(O)CCl (stereo not given) | – | 15.5% (inactive)
60 | Cn1sccc1=O | inactive | –
61 | NCCNCCNCCNCCN | inactive | –
62 | COc1ccc(N)c(C)c1 | inactive | –
63 | O=C(O)c1ccc(C(=O)O)c(C(=O)O)c1 | – | -13.6% (inactive)
64 | CCCCCCCCCCCC(=O)N(C)CC(=O)O | inactive | –
65 | CCC(C)NC(N)=O (stereo not given) | – | 8.08% (inactive)
66 | CC(=O)OC1CC(C)OC(C)O1 (stereo not given) | inactive | –
67 | CC(C)CC(C)O (stereo not given) | inactive | –
68 | COCc1ccc(COC)cc1 | – | 6.12% (inactive)
69 | CCCCNc1ccccc1 | – | -3.06% (inactive)
70 | CCCCC(CC)COC(C)=O (stereo not given) | inactive | –
71 | O=C1CCCCC1 | inactive | –
72 | CCC(C)c1ccccc1O (stereo not given) | – | 0.0844% (inactive)

Row | SMILES | Potency | activity change, negative = cytotoxicity
73 | Cc1cccc(C)c1[N+](=O)[O-] | – | -0.125% (inactive)
74 | N#Cc1ccc(C2CCCc3cncn32)cc1 (stereo not given) | – | 15.2% [at 30.3 µM] (inactive)
75 | CC(=O)OC/C=C(\C)CC/C=C(\C)CCC=C(C)C | inactive | –
76 | O=C1CCC(=O)O1 | – | -2.37% (inactive)
77 | CS(=O)(=O)c1ccc(Cl)cc1 | inactive | –
78 | Cc1cccnc1 | inactive | –
79 | CS(=O)(=O)O | – | -0.579% (inactive)
80 | CNCCS(=O)(=O)O | – | 0% (inactive)
81 | O=C(O)c1ccccc1C(c1ccc(O)cc1)c1ccc(O)cc1 | inactive | –
82 | CN1Cc2c(N)cccc2C(c2ccccc2)C1 (stereo not given) | inactive | –
83 | CO[C@H]1C=CO[C@@]2(C)Oc3c(C)c(O)c4c(O)c(c(/C=N/N5CCN(C)CC5)c(O)c4c3C2=O)NC(=O)/C(C)=C\C=C[C@H](C)[C@H](O)[C@@H](C)[C@@H](O)[C@@H](C)[C@H](OC(C)=O)[C@@H]1C | inactive | –
84 | C[n+]1ccn(CCO)c1 | inactive | –
85 | CC1=CC[C@@H]2C[C@H]1C2(C)C | – | -11.2% [at 13.5 µM] (inactive)
86 | c1ccc2c(c1)-c1cccc3c1c-2cc1ccccc13 | inactive | –
87 | C=CC(=O)NCOCCCC | – | 8.1% (inactive)
88 | O=[N+]([O-])c1ccc2nc[nH]c2c1 | inactive | –
89 | CCCCCCCO | – | 1.09% (inactive)
90 | CCCCCCCCCCCCCCCCCCOCC(O)CO (stereo not given) | – | 0.261% [at 30.3 µM] (inactive)
